From PubChem BioAssay AID540333 (Southern Research Specialized Biocontainment Screening …, 2011)
Hit rate of the full screen: of about 10,000 compounds, about 320 (3.2%) were called active. The entries come from a sample that favours actives as a whole. Values without a mark were called inactive. Cut-off read from the data, not from the text of the source: active = CPE inhibition mostly above about 9.1% (no sharp cut-off); inactive = mostly below about 7.2%.

Experiment: antivirals protecting cells from dengue CPE – CPE readout, HTS (AID 540333)
Conditions: Dengue virus CPE inhibition in host cells, at 20 µM; hits give high values

| Structure (SMILES) | CPE inhibition |
| --- | --- |
| COCCCNC(=O)c1cccc2c(=O)c(C)c(-c3ccccc3)oc12 | 0.515% |
| CCOC(=O)C(C)(C)N(Cc1cccc(C)c1)S(=O)(=O)c1ccc(Cl)c([N+](=O)[O-])c1 | 7.24% |
| Cc1ccc(NC(=S)NCCc2ccc(S(N)(=O)=O)cc2)cc1C | inactive |
| Cc1ccc(-c2nc3ccccc3c(=O)n2NC(=O)COc2ccccc2)cc1 | 0.37% |
| COc1ccc(CCN(C)c2ccc(S(=O)(=O)N3CCCC3)cc2[N+](=O)[O-])cc1OC | inactive |
| Cc1cccc(NC(=S)N(Cc2cccs2)Cc2cc3cc(C)cc(C)c3[nH]c2=O)c1 | 3.13% |
| COc1cccc(NC(=S)NCCN2CCOCC2)c1 | inactive |
| CCn1c(C)nc2cc(C(=O)NNC(=S)Nc3ccc(Cl)cc3Cl)ccc21 | inactive |
| Cc1cccc2cc(C3CC(c4ccco4)=NN3C(=O)CCC(=O)O)c(Cl)nc12 (stereo unspecified) | inactive |
| Cc1ccc(OCC(=O)Nc2ccccc2Sc2ccc(Cl)cc2)c([N+](=O)[O-])n1 | 13.9% (active) |
| O=C(Nc1cccc(C(F)(F)F)c1)C(Sc1ncnc2ccccc12)c1ccccc1 (stereo unspecified) | 2.71% |
| COc1ccc(NC(=S)N(CCN(C)C)C(C)c2ccco2)cc1 (stereo unspecified) | 1.96% |
| COc1ccc(-c2c(-c3cc(OC)cc(OC)c3)n(C)c3ccc(-c4cccc5[nH]ccc45)cc23)cc1 | 3.95% |
| O=C(NCc1ccccc1)c1onc(CSc2ccc(F)c(F)c2)c1C(=O)NCc1ccccc1 | 0.575% |
| CCCCC(=O)Nc1cccc(NC(=S)NC(=O)Cc2ccccc2)c1 | 0.515% |
| COc1ccccc1-c1coc2cc(OCC(=O)OCc3ccccc3)ccc2c1=O | inactive |
| O=C1C=C(c2ccccc2)C[C@@H](c2ccc3c(c2)OCO3)C1 | 0.36% |
| O=C(CSc1cccc[n+]1[O-])Nc1cc(S(=O)(=O)N2CCOCC2)ccc1Cl | inactive |
| COc1ccc(/C=N/OCC(=O)NC(c2ccccc2)c2ccccc2)cc1OC | 7.42% |
| O=C(COC(=O)C12CC3CC(CC(C3)C1)C2)Nc1ccc([N+](=O)[O-])cc1Cl | 1.98% |
| CNC(=O)/C(C#N)=C/c1c(N(Cc2ccccc2)Cc2ccccc2)nc2ccccn2c1=O | 14.1% (active) |
